High-throughput results from PubChem.
NTR1 agonist: agonists of human neurotensin receptor NTR1; P30989; NTR1-U2OS beta-arrestin-GFP spot imaging, agonist mode; activation, % at 20 µM; 0.17% of 330,000 active; AID 493036;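 active = activation at or above 40% of the spot to cytoplasm intensity ratio, with at least 20 cells analyzed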;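 note: 0% = DMSO without peptide and 100% = 100 nM NTR1 peptide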
Jurkat NFkB inh: lowers PMA/ionomycin-induced NF-kB signal in Jurkat cells. PMA/ionomycin-induced NF-kB luciferase reporter, luminescence. 0.53% of 330,000 active. inhibition, % at 4 µM; in the data active = inhibition above about 50%
Beta cell apopt: blocks beta cell apoptosis. 0.8% of 300,000 active. INS-1E cytokine-induced death, ATP luminescence, 48 h; percent of positive-control rescue, neutral wells zero. protection from apoptosis, % (test concentration not listed). AID 435005;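 active = Every replicate reaches about 75%, or at least half do and their mean reaches it too, limit read from the data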;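 note: 0% = cytokine-treated negative control wells and 100% = positive control rescue; higher means more ATP so stronger rescue from cytokine killing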
A1 inh: inhibitors of the anti-apoptotic protein A1, read as caspase activation. AID 2462. 0.066% of 330,000 active. caspase activation, % (no concentration beside the values). MEF A1-2A-BIM cells, Caspase-Glo 3/7 luminescence, 3 h; percent of clofoctol response, vehicle zero;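 active = over half of replicate activation scores above 10%, or exactly half above 10 with the replicate mean above 10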
697 NFkB inh: inhibitors of the PMA/ionomycin-induced NF-kB reporter in 697 B cells | 697 B-cell NF-kB luciferase reporter, 16 h | inhibition, % at 4 µM | 0.33% of 330,000 active; in the data active = inhibition above about 35%
Mdm2-MdmX inh: inhibitors of human Mdm2/MdmX interaction | inhibition, % at 8 µM | SaOS-2 split-luciferase Mdm2/MdmX complementation, luminescence | 3% of 330,000 active | AID 485346 | O15151+Q00987;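 active = inhibition of at least 50% at 8 µM in the primary screen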
697 NFkB conf: inhibitors of the PMA/ionomycin-induced NF-kB reporter in 697 B cells, retest; shares compounds with 697 NFkB inh; 697 B-cell NF-kB luciferase, 16 h; inhibition, % at 4 µM; 35% of 2,000 active; AID 449746; in the data active = inhibition mostly above about 28%, no sharp cut-off; inactive = mostly below about 22%
Mdm2-MdmX conf: human Mdm2/MdmX binding inhibition, confirmed; shares compounds with Mdm2-MdmX inh; luminescent assay; inhibition, % at 8 µM; 55% of 10,000 active; AID 489028; in the data active = inhibition above about 40%
Full FLuc ctr: counter-screen for Mdm2/MdmX inhibitors: full-length luciferase. 77% of 6,200 active. shares compounds with Mdm2-MdmX inh. inhibition, % at 8 µM. SaOS-2 full-length luciferase counterscreen, luminescence;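 active = mean inhibition at 8 µM reaching about 37%, which flags the compound as non-specific, limit read from the data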;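 note: p53-null SaOS-2 cells with luciferase driven by a doxycycline-inducible promoter; compound on cells about two nights before reading with doxycycline added after day one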
Starred values were filed as active, the others as inactive. Only some compounds are listed: those with a hit (about 3.8% of all), similar ones and a draw of the others.

Results for O=C(NCc1cc([N+](=O)[O-])ccc1O)c1cccnc1Sc1ccccc1Cl ?
NTR1 agonist: -1; Jurkat NFkB inh: -2; Beta cell apopt: 4; A1 inh: 0; 697 NFkB inh: -18; Mdm2-MdmX inh: 18

Results for COC(=O)c1ccc(-c2ccc(OC)c([C@H]3[C@H]4C=CC[C@@H](C)[C@@H]4C(=O)N3Cc3ccccc3)c2)cc1 ?
NTR1 agonist: 4; Jurkat NFkB inh: -23; Beta cell apopt: -10; A1 inh: 2; 697 NFkB inh: 31; Mdm2-MdmX inh: 62*; Mdm2-MdmX conf: 45*; Full FLuc ctr: 46*

Results for COc1ccc(-n2c(-c3ccccc3)c[n+]3c2CCC3)cc1 ?
NTR1 agonist: 1; Jurkat NFkB inh: 48; Beta cell apopt: 46; A1 inh: 0; 697 NFkB inh: 18; Mdm2-MdmX inh: 33

What do the screens show for `Cn1cc(C(=O)N/N=C/c2ccc([N+](=O)[O-])cc2)c2ccccc21`?
NTR1 agonist: 5; Jurkat NFkB inh: -17; Beta cell apopt: 7; A1 inh: 0; 697 NFkB inh: -26; Mdm2-MdmX inh: -24

What do the screens show for `CCc1ccc2nc(N(CCN(C)C)C(=O)c3ccc4ncsc4c3)sc2c1`?
NTR1 agonist: 0; Jurkat NFkB inh: -42; Beta cell apopt: -7; A1 inh: -1; 697 NFkB inh: -92; Mdm2-MdmX inh: 2

Results for COCCNC(=O)c1cc(-c2ccc(-c3ccccc3)cc2)nc2ccccc12 ?
NTR1 agonist: 2; Jurkat NFkB inh: -83; Beta cell apopt: 0; A1 inh: -1; 697 NFkB inh: inactive; Mdm2-MdmX inh: 88*; 697 NFkB conf: inactive; Mdm2-MdmX conf: 84*; Full FLuc ctr: 46*

Results for O=C(c1ccc(Cl)c([N+](=O)[O-])c1)N1CCN(S(=O)(=O)c2ccc(Cl)cc2)CC1 ?
NTR1 agonist: 7; Jurkat NFkB inh: -1; Beta cell apopt: -7; A1 inh: 1; 697 NFkB inh: 22; Mdm2-MdmX inh: 28

What do the screens show for `N=c1ccn2c(n1)OC1C(O)C(CO)OC12` (centres undefined)?
NTR1 agonist: 1; Jurkat NFkB inh: 28; Beta cell apopt: 11; A1 inh: 1; 697 NFkB inh: 54*; Mdm2-MdmX inh: 69*; 697 NFkB conf: 60*; Mdm2-MdmX conf: 72*; Full FLuc ctr: 46*

Results for COC1=CC(=O)[C@@]2([C@@H]1O)[C@@H](Cl)C[C@]13C(OC)=C(OC)C(=O)C[C@]21CCN3C ?
NTR1 agonist: 1; Jurkat NFkB inh: -7; Beta cell apopt: -10; A1 inh: 0; 697 NFkB inh: 8; Mdm2-MdmX inh: 13

Results for O=C(N/N=C/c1cccnc1)c1cc(-c2ccccc2OCc2ccccc2)n[nH]1 ?
NTR1 agonist: 0; Jurkat NFkB inh: 22; Beta cell apopt: 1; A1 inh: 0; 697 NFkB inh: 35*; Mdm2-MdmX inh: 22; 697 NFkB conf: 26*

What do the screens show for `COc1cc(C2C(C#N)=C(N)Oc3cc(N)ccc32)cc(OC)c1OC` (centres undefined)?
NTR1 agonist: 1; Jurkat NFkB inh: 45; Beta cell apopt: 20; A1 inh: 2; 697 NFkB inh: 39*; Mdm2-MdmX inh: 88*; 697 NFkB conf: 45*; Mdm2-MdmX conf: 66*; Full FLuc ctr: 68*

What do the screens show for `N/C(=N\OC(=O)c1ccc(Cl)cc1Cl)c1ccc(Cl)cc1`?
NTR1 agonist: 0; Jurkat NFkB inh: -93; Beta cell apopt: -2; A1 inh: -6; 697 NFkB inh: -260; Mdm2-MdmX inh: 53*; 697 NFkB conf: -177; Mdm2-MdmX conf: 50*; Full FLuc ctr: 146*

What do the screens show for `O=C(COC(=O)c1ccc(S(=O)(=O)N2CCCCC2)cc1)Nc1ccccc1Cl`?
NTR1 agonist: -1; Jurkat NFkB inh: 4; 697 NFkB inh: 17; Mdm2-MdmX inh: 6

How did COc1ccc(OC)c(S(=O)(=O)NCC(c2ccc3c(c2)OCO3)N2CCOCC2)c1 (centres undefined) do in these assays?
NTR1 agonist: -1; Jurkat NFkB inh: 8; Beta cell apopt: -1; A1 inh: 1; 697 NFkB inh: 13; Mdm2-MdmX inh: -6
